{
  "source": "PubChem BioAssay (NCI)",
  "note": "The panel holds about 83,000 compounds, 20% with a hit somewhere; the sample as a whole holds those more often.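 Growth was measured after 48 h exposure to one concentration of compound in 96-well plates. Values under 10 count as active.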 A number with no mark means an inactive call. Activity calls are given as the source filed them.",
  "data": [
    {"system": "MDA-MB-231 breast", "test": "NCI-60 one-dose screen, 48 h (100 = growth as untreated, 0 = no growth, -100 = all killed)", "settings": "10 µM", "values": [
      {"smiles": "COc1cc(C2CC(=O)Nc3c2c(C)nn3-c2nc3ccccc3[nH]2)cc(OC)c1O", "note": "(stereo unspecified)", "growth": "7.76% (active)"},
      {"smiles": "CCCCC(CC#N)(CCC)CCC", "growth": "126%"},
      {"smiles": "COc1cc(C)c2sc3ccccc3c(=O)c2c1NCCN(C)C", "growth": "27.9%"},
      {"smiles": "O=C(CCl)N1c2ccccc2Sc2ccc3ccccc3c21", "growth": "-72.5% (active)"},
      {"smiles": "CCOC(=O)Nc1ccc2c(c1)C(=O)N(CC)c1ccccc1O2", "growth": "20.2%"},
      {"smiles": "COc1ccc(/C=C(\\c2cc(OC)c(OC)c(OC)c2)c2nnc(-c3cccs3)o2)cc1", "growth": "71.7%"},
      {"smiles": "COc1ccc(-c2cc(/C=C/C(=O)c3ccc(N)cc3)[nH]n2)cc1OC", "growth": "38.8%"},
      {"smiles": "CCCCCCCCCCSC(=N)N", "note": "(tested in a mixture with another compound)", "growth": "7.07% (active)"},
      {"smiles": "CC(=O)CS(C)(=O)=O", "growth": "108%"},
      {"smiles": "Nc1ccc2c(c1)Cc1cc(N)c(Cl)cc1-2", "growth": "88.4%"},
      {"smiles": "CCOC(=O)c1cc(-c2ccccc2)nc(N)n1", "growth": "97.4%"},
      {"smiles": "CCCOCC(O)CNCCN", "note": "(stereo unspecified)", "growth": "97.5%"},
      {"smiles": "O=C(Nc1ccc(OCc2nnc(-c3ccccc3)o2)c(F)c1)Nc1ccc(Cl)c(Cl)c1", "growth": "64.5%"},
      {"smiles": "Cc1[nH]nc2c(=S)[nH]c(=O)[nH]c12", "growth": "104%"},
      {"smiles": "CCC(OC(=O)CC(C)C)c1ccccc1", "note": "(stereo unspecified)", "growth": "106%"},
      {"smiles": "C/C=C\\COc1cc(C)c(Cl)cc1Cl", "growth": "111%"},
      {"smiles": "CC(=O)N(O)c1ccc(/C=C/c2ccccc2)cc1", "growth": "48.7%"},
      {"smiles": "CCOC(=O)c1c(C(F)(F)F)n([O-])c2ccc(OC)cc2[n+]1=O", "growth": "19.8%"},
      {"smiles": "NCCNc1ccc2cc(-c3nc4ccccc4[nH]3)c(=O)oc2c1", "growth": "66%"},
      {"smiles": "Nc1ccc(Sc2ccc3c4c2cccc4c(=O)n2c4ccccc4nc32)cc1", "growth": "54.4%"},
      {"smiles": "COc1cccc(C(=O)NNc2nc(N3CCOCC3)nc(N3CCN(C(c4ccccc4)c4ccccc4)CC3)n2)c1", "growth": "86.3%"},
      {"smiles": "C=CCN1C(=O)/C(=C\\c2ccc3c(c2)CCC3)SC1=S", "growth": "98.8%"},
      {"smiles": "COc1cccc(-c2nnc(COc3ccc(-c4nc5ccc(C)cc5[nH]4)cc3OC)o2)c1", "growth": "64.5%"},
      {"smiles": "CNC(=O)c1cc(Oc2ccc(NC(=O)Nc3ccc(Cl)c(C(C)(C)C)c3)c(F)c2)ccn1", "growth": "48.4%"},
      {"smiles": "CC(=O)/C(=C\\c1ccc(Cl)cc1)c1ccccc1", "growth": "19.4%"},
      {"smiles": "Cc1cc(C)c(C(=O)OC(C)CNC2CCCCC2)c(C)c1", "note": "(stereo unspecified)", "growth": "102%"},
      {"smiles": "CC(=O)Oc1ccc(C2=Cc3ccc(OC(C)=O)cc3OC2C)cc1", "note": "(stereo unspecified)", "growth": "67.9%"},
      {"smiles": "CC(=O)Nc1nc(C)c(C(=O)NNC=O)s1", "growth": "106%"},
      {"smiles": "CCCCC(=O)N(c1ccc(Nc2c3ccccc3nc3cc([N+](=O)[O-])ccc23)cc1)S(C)(=O)=O", "growth": "84.6%"},
      {"smiles": "O=C1/C(=C/c2ccc(O)cc2O)N=C2SCCCN12", "growth": "104%"},
      {"smiles": "Cc1ccc2c(c1)-c1cc(C)nn1-c1ccc(C#N)cc1O2", "growth": "61%"},
      {"smiles": "O=C(c1ccc(Cl)cc1)c1no[n+]([O-])c1C(=O)c1ccc(Cl)cc1", "growth": "124%"},
      {"smiles": "Nc1nsc(C(=O)c2ccc(O)cc2)n1", "growth": "90.4%"},
      {"smiles": "COc1ccc(C2=Cc3ccc(OC(C)=O)cc3OC2)cc1", "growth": "52.5%"},
      {"smiles": "Cc1nc2cc(-n3c(-c4ccc(F)cc4)nc4ccccc4c3=O)ccc2n1Cc1ccccc1", "growth": "-25.5% (active)"},
      {"smiles": "Cc1nnc2c3nnc(-c4ccc(Cl)cc4)n3c3ccccc3n12", "growth": "100%"},
      {"smiles": "Cc1cc(C)c2c(Nc3ncnc4c3sc3nc(C)cc(C)c34)n[nH]c2n1", "growth": "99.4%"},
      {"smiles": "CCCCNC(=O)Oc1ccc(/C(=C(\\C)c2ccc(OC)cc2)c2ccc(OCCN3CCCCC3)cc2)cc1", "growth": "53.4%"}
    ]},
    {"system": "RXF 393 renal", "test": "NCI-60 one-dose screen, 48 h (100 = growth as untreated, 0 = no growth, -100 = all killed)", "settings": "10 µM", "values": [
      {"smiles": "COc1cc(C2CC(=O)Nc3c2c(C)nn3-c2nc3ccccc3[nH]2)cc(OC)c1O", "note": "(stereo unspecified)", "growth": "10.4%"},
      {"smiles": "CCCCC(CC#N)(CCC)CCC", "growth": "126%"},
      {"smiles": "COc1cc(C)c2sc3ccccc3c(=O)c2c1NCCN(C)C", "growth": "59.3%"},
      {"smiles": "O=C(CCl)N1c2ccccc2Sc2ccc3ccccc3c21", "growth": "-33.4% (active)"},
      {"smiles": "CCOC(=O)Nc1ccc2c(c1)C(=O)N(CC)c1ccccc1O2", "growth": "-4.5% (active)"},
      {"smiles": "COc1ccc(/C=C(\\c2cc(OC)c(OC)c(OC)c2)c2nnc(-c3cccs3)o2)cc1", "growth": "49.2%"},
      {"smiles": "COc1ccc(-c2cc(/C=C/C(=O)c3ccc(N)cc3)[nH]n2)cc1OC", "growth": "21.2%"},
      {"smiles": "CCCCCCCCCCSC(=N)N", "note": "(tested in a mixture with another compound)", "growth": "64.5%"},
      {"smiles": "CC(=O)CS(C)(=O)=O", "growth": "111%"},
      {"smiles": "Nc1ccc2c(c1)Cc1cc(N)c(Cl)cc1-2", "growth": "110%"},
      {"smiles": "CCOC(=O)c1cc(-c2ccccc2)nc(N)n1", "growth": "93.7%"},
      {"smiles": "CCCOCC(O)CNCCN", "note": "(stereo unspecified)", "growth": "110%"},
      {"smiles": "O=C(Nc1ccc(OCc2nnc(-c3ccccc3)o2)c(F)c1)Nc1ccc(Cl)c(Cl)c1", "growth": "56.3%"},
      {"smiles": "Cc1[nH]nc2c(=S)[nH]c(=O)[nH]c12", "growth": "107%"},
      {"smiles": "CCC(OC(=O)CC(C)C)c1ccccc1", "note": "(stereo unspecified)", "growth": "98.2%"},
      {"smiles": "C/C=C\\COc1cc(C)c(Cl)cc1Cl", "growth": "96.2%"},
      {"smiles": "CC(=O)N(O)c1ccc(/C=C/c2ccccc2)cc1", "growth": "-11% (active)"},
      {"smiles": "CCOC(=O)c1c(C(F)(F)F)n([O-])c2ccc(OC)cc2[n+]1=O", "growth": "41.9%"},
      {"smiles": "NCCNc1ccc2cc(-c3nc4ccccc4[nH]3)c(=O)oc2c1", "growth": "108%"},
      {"smiles": "Nc1ccc(Sc2ccc3c4c2cccc4c(=O)n2c4ccccc4nc32)cc1", "growth": "72.6%"},
      {"smiles": "COc1cccc(C(=O)NNc2nc(N3CCOCC3)nc(N3CCN(C(c4ccccc4)c4ccccc4)CC3)n2)c1", "growth": "69.4%"},
      {"smiles": "C=CCN1C(=O)/C(=C\\c2ccc3c(c2)CCC3)SC1=S", "growth": "101%"},
      {"smiles": "COc1cccc(-c2nnc(COc3ccc(-c4nc5ccc(C)cc5[nH]4)cc3OC)o2)c1", "growth": "85.1%"},
      {"smiles": "CNC(=O)c1cc(Oc2ccc(NC(=O)Nc3ccc(Cl)c(C(C)(C)C)c3)c(F)c2)ccn1", "growth": "90%"},
      {"smiles": "CC(=O)/C(=C\\c1ccc(Cl)cc1)c1ccccc1", "growth": "25.7%"},
      {"smiles": "Cc1cc(C)c(C(=O)OC(C)CNC2CCCCC2)c(C)c1", "note": "(stereo unspecified)", "growth": "105%"},
      {"smiles": "CC(=O)Oc1ccc(C2=Cc3ccc(OC(C)=O)cc3OC2C)cc1", "note": "(stereo unspecified)", "growth": "68.9%"},
      {"smiles": "CC(=O)Nc1nc(C)c(C(=O)NNC=O)s1", "growth": "109%"},
      {"smiles": "CCCCC(=O)N(c1ccc(Nc2c3ccccc3nc3cc([N+](=O)[O-])ccc23)cc1)S(C)(=O)=O", "growth": "75.8%"},
      {"smiles": "O=C1/C(=C/c2ccc(O)cc2O)N=C2SCCCN12", "growth": "102%"},
      {"smiles": "Cc1ccc2c(c1)-c1cc(C)nn1-c1ccc(C#N)cc1O2", "growth": "65%"},
      {"smiles": "O=C(c1ccc(Cl)cc1)c1no[n+]([O-])c1C(=O)c1ccc(Cl)cc1", "growth": "44.6%"},
      {"smiles": "Nc1nsc(C(=O)c2ccc(O)cc2)n1", "growth": "120%"},
      {"smiles": "COc1ccc(C2=Cc3ccc(OC(C)=O)cc3OC2)cc1", "growth": "94.7%"},
      {"smiles": "Cc1nc2cc(-n3c(-c4ccc(F)cc4)nc4ccccc4c3=O)ccc2n1Cc1ccccc1", "growth": "-31.3% (active)"},
      {"smiles": "Cc1nnc2c3nnc(-c4ccc(Cl)cc4)n3c3ccccc3n12", "growth": "102%"},
      {"smiles": "Cc1cc(C)c2c(Nc3ncnc4c3sc3nc(C)cc(C)c34)n[nH]c2n1", "growth": "97.6%"},
      {"smiles": "CCCCNC(=O)Oc1ccc(/C(=C(\\C)c2ccc(OC)cc2)c2ccc(OCCN3CCCCC3)cc2)cc1", "growth": "28.6%"}
    ]}
  ]
}
